Laboratory results published in PubChem BioAssay AID1508625 (Wald Lab, School of Medicine, Case Western Reserve …, 2021).

Experiment: small molecules boosting NK-mediated OVCAR3 lysis – imaging, primary NK cells, calcein-AM imaging, primary screen (AID 1508625);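 also: compound given to NK cells 16 h before adding targets at 1.5 to 1 ratio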;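 as to z-score: more negative robust z means stronger NK killing of tumor cells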
Settings: OVCAR3 lysis by primary NK cells, at 5 µM; z-score: measured here: robust Z-score, single-point normalisation

Work on COc1ccccc1OCCCCCCN1CCOCC1 yielded a corrected activity, negative = more killing of -4.44% and a z-score of -1.82.

With N#Cc1ccccc1NC(=O)CSc1nnc(N)s1 the corrected activity, negative = more killing was 2.04% and the z-score was 0.632.

In the case of CCOc1cc(C=c2sc3nc4ccccc4n3c2=O)ccc1O, the corrected activity, negative = more killing is reported as -2.97% and the z-score is reported as -1.26.

COc1cc(C(=O)N2N=C(C3CC3)CC2(O)C(F)(F)F)cc(OC)c1OC (stereo not drawn) gave a corrected activity, negative = more killing of -3.44% and a z-score of -1.41.

In the case of O=c1nc(C=Cc2ccc(Br)cc2)cc(C(F)(F)F)[nH]1, the corrected activity, negative = more killing is reported as 0.858% and the z-score is reported as 0.256.

Work on O=c1[nH]c2ccc(N=Cc3ccc(-c4ccc([N+](=O)[O-])cc4)o3)cc2[nH]1 yielded a corrected activity, negative = more killing of -0.571% and a z-score of -0.17.

O=C(O)CN1C(=O)c2ccc(C(=O)O)cc2C1=O gave a corrected activity, negative = more killing of -5.22% and a z-score of -1.62.

CC(C)c1ccc(OCC(=O)Nc2ccc3c(c2)OCCO3)cc1 gave a corrected activity, negative = more killing of -2.45% and a z-score of -0.869.

For CNC(=O)C(C)Oc1cccc(Cl)c1 (stereo not drawn), the corrected activity, negative = more killing was -2.63% and the z-score was -1.46.

Work on CCOC(=O)c1c(N)sc(C(=O)Nc2cc(C)ccc2C)c1C yielded a corrected activity, negative = more killing of -5.05% and a z-score of -1.57.

O=C(CCCn1c(=S)[nH]c2cc3c(cc2c1=O)OCO3)NCCCN1CCOCC1 showed a corrected activity, negative = more killing of -7.74% and a z-score of -2.05.

With O=C(C=Cc1ccc([N+](=O)[O-])cc1)NC(=S)NN1CCOCC1 the corrected activity, negative = more killing was -5.28% and the z-score was -1.68.

Molecule Cc1cccc(OCCn2c(=N)n(CC(N)=O)c3ccccc32)c1 has a corrected activity, negative = more killing of -6.66% and a z-score of -1.99.

Work on COc1ccc(-c2nn(-c3ccccc3)cc2C(=O)OCc2ccccc2)cc1 yielded a corrected activity, negative = more killing of -2.27% and a z-score of -1.22.

COc1ccc(-c2ccc3c(N)c(C(=O)NCc4ccc(C(F)(F)F)cc4)sc3n2)cc1 gave a corrected activity, negative = more killing of -1.13% and a z-score of -0.339.

With Cc1ccc(OCCNC(=O)C2CCCCC2)cc1 the corrected activity, negative = more killing was -4.66% and the z-score was -2.59.

CC(=O)Oc1ccc(-c2nc3ccc(OC(C)=O)cc3c(=O)o2)cc1 showed a corrected activity, negative = more killing of -3.33% and a z-score of -1.44.

In the case of CCOc1cc(C(=S)N2CCCCC2)ccc1OC(=O)c1ccc([N+](=O)[O-])cc1, the corrected activity, negative = more killing is reported as 0.525% and the z-score is reported as 0.163.

Cn1c(=O)c2c(nc(Oc3ccc(Cl)cc3)n2Cc2ccccc2Br)n(C)c1=O showed a corrected activity, negative = more killing of -3.02% and a z-score of -0.9.

For CC1C(=O)NN=C1C(=O)NN=Cc1cccnc1 (stereo not drawn), the corrected activity, negative = more killing was -3.57% and the z-score was -1.56.

With COc1cc(OC)c(C=C2C(=O)NC(=S)N(c3ccc(Cl)cc3)C2=O)cc1Br the corrected activity, negative = more killing was -2.07% and the z-score was -1.07.

With CCCCOc1ccc(CN2CCN3CCCC3C2C)cc1 (stereo not drawn) the corrected activity, negative = more killing was -3.8% and the z-score was -1.66.

With COc1ccccc1Cn1c(=S)[nH]c2cc(Cl)ccc2c1=O the corrected activity, negative = more killing was -3.97% and the z-score was -1.05.

With CC(C)c1ccc(NC(=O)c2cc(S(=O)(=O)N3CCN(c4ccccc4)CC3)ccc2F)cc1 the corrected activity, negative = more killing was -8.98% and the z-score was -2.42.

Cc1cc(C)c(S(=O)(=O)NCc2ccc(C(=O)NCCc3ccc(Cl)cc3)cc2)c(C)c1 gave a corrected activity, negative = more killing of -5.64% and a z-score of -1.38.

Cc1ccc(-n2cnc3cc(C(=O)NC4CCCC4)ccc32)cc1Cl showed a corrected activity, negative = more killing of -3.42% and a z-score of -0.921.

In the case of COc1cc(OC)c(C=Nc2ccc(OC(F)(F)F)cc2)cc1Br, the corrected activity, negative = more killing is reported as -1.81% and the z-score is reported as -0.768.

Molecule COc1ccccc1OCC(=O)N=Nc1c(O)[nH]c2c(C)cc(Br)cc12 has a corrected activity, negative = more killing of -2.87% and a z-score of -1.13.

For CC(C)(C)c1ccc(C(=O)Nc2ccc(Cl)c(NC(=O)c3ccccc3)c2)cc1, the corrected activity, negative = more killing was -4.21% and the z-score was -1.49.
